Among the data in PubChem BioAssay AID1850 (Southern Research Specialized Biocontainment Screening …, 2009) are inhibition values, retold here.

Among all 310,000 compounds or so, about 1,000 (0.32%) were called active. The rule behind the calls is not given here. The list is a sample of the results. Potency and affinity values are given separately.

A short description of this test: Inhibition of PhoP regulon, Salmonella typhi GFP reporter cells, confirmation, 4 h (AID 1850).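 Note: 0% = induced wells with vehicle and 100% = uninduced wells.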 The note with it: Salmonella Typhi PhoP-promoter GFP reporter, fluorescence, at 50 µM, active compounds read high.
What is called inhibition is the change of the read-out against control, counted positive when it falls. Consider `Cc1cc(C)c2c3c(sc2n1)C(=O)N(C)CC(=O)N3`, for which the inhibition was -4.13% (inactive).
`C/C(N)=C(/C#N)C(=O)COC(=O)CCC1CCCC1`: the inhibition was 0.41% (inactive).
Next, `N#CCC(=O)Nc1ccc(C(=O)N2CCN(c3ccccn3)CC2)cc1`: 14.2% (inactive); `CN(C)c1ccc(CN(Cc2ccco2)C(=O)c2ccco2)cc1`: -2.38% (inactive); `CS(=O)(=O)N1CCC(Oc2ccccc2C(=O)NC2CCCCCC2)CC1`: -17.3% (inactive).
Consider `CC(=O)c1cnc(Nc2cccc(C)c2)s1`, for which the inhibition was -8.01% (inactive).
Next, `Cn1c(CNC(=O)CNS(=O)(=O)c2ccc(Br)cc2)cc(=O)n(C)c1=O`: -1.92% (inactive); `CC(C)c1ccc(OCC(=O)NNC(=S)NC(=O)c2cccs2)c(Br)c1`: -8.98% (inactive).
`COc1ccc2oc(C(=O)OCC(=O)N(C)CC(=O)Nc3ccc(C)cc3)c(C)c2c1`: the inhibition was 6.55% (inactive).
As to `O=C(c1ccc([N+](=O)[O-])o1)N1CCN(Cc2ccccc2)CC1`, the inhibition was -0.17% (inactive).
As to `CC1CCN(C(=O)c2ccc([N+](=O)[O-])o2)CC1`, the inhibition was 5.43% (inactive).
Next, `COc1ccc(C(=O)Nc2ccc(N3CCCC3)cc2)cc1`: -0.89% (inactive).
For `COc1ccccc1NC(=O)COc1ccc(C(=O)OCC(=O)NC(C)(C)C)cc1OC`, the inhibition was -5.27% (inactive).
For `Clc1ccccc1COc1ccc(/C=N/n2cnnc2)cc1`, the inhibition is -10.4% (inactive).
For `FCCCOc1ccc(/C=N/OCc2ccc(Cl)cc2Cl)cc1`, the inhibition is 14.7% (inactive).
As for `NC(N)=N/N=C/c1ccc(OCc2ccccc2)cc1`, the inhibition is 17% (inactive).
In the case of `COc1cc(/C=N/N=C(N)N)ccc1OCc1ccccc1Cl`, the inhibition was -7.28% (inactive).
For `NC(N)=N/N=C/c1ccc(Cl)cc1Cl`, the inhibition was 14.2% (inactive).
Regarding `COc1cc(/C=N/N=C(N)N)ccc1OCc1ccc(Cl)cc1`, the inhibition is 49.6% (inactive).
Next, `CCCCCCCNC(=O)C1CC(=O)N(C)C(=Nc2ccc(OC)cc2)S1` (stereo unspecified): -2.09% (inactive).
On to `CCOc1cc(C(=O)OC(C)C(=O)Nc2ccc(S(N)(=O)=O)cc2)ccc1OCC(=O)N1CCOCC1` (stereo unspecified), for which the inhibition was 8.2% (inactive).
As for `CC(C)CN1C2CCCC1CC(NC(=O)c1ccc([N+](=O)[O-])cc1)C2` (stereo unspecified), the inhibition was 3.6% (inactive).
Regarding `N/C(=N\NS(=O)(=O)c1ccccc1C(F)(F)F)c1ccccn1`, the inhibition was 2.11% (inactive).
Consider `COc1cccc(C(=O)Nc2c3c(nc4c2CCC4)CCCC3)c1`, for which the inhibition is -0.613% (inactive).
Take `CC(C)(C)C1CCC(C(=O)OCC(=O)N2CCN(C(=O)c3ccco3)CC2)CC1` (stereo unspecified): the inhibition was -8.5% (inactive).
Next, `O=c1c(C=NCc2cccnc2)c(C(F)(F)F)[nH]n1-c1nc2ccccc2s1`: 2.08% (inactive).
